Measurements reported in paper PMC4336329 (PLoS ONE, 2015).
The whole screen tested about 310,000 compounds, of which about 14,000 (4.5%) showed an effect of 50% or more. The effect is printed as a negative number. The full list was thinned out, with strong results kept by preference.

What follows are compounds tested against human ether-à-go-go-related gene (hERG) potassium channel (human, UniProt Q12809) (assay: primary screen, population patch clamp on CHO cells stably expressing hERG; higher = less effect of the substance).
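Also: peak tail current of the secondary pulse compared with the same well before compound.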

human ether-à-go-go-related gene (hERG) potassium channel, sequence (Q12809 whole entry, looked up): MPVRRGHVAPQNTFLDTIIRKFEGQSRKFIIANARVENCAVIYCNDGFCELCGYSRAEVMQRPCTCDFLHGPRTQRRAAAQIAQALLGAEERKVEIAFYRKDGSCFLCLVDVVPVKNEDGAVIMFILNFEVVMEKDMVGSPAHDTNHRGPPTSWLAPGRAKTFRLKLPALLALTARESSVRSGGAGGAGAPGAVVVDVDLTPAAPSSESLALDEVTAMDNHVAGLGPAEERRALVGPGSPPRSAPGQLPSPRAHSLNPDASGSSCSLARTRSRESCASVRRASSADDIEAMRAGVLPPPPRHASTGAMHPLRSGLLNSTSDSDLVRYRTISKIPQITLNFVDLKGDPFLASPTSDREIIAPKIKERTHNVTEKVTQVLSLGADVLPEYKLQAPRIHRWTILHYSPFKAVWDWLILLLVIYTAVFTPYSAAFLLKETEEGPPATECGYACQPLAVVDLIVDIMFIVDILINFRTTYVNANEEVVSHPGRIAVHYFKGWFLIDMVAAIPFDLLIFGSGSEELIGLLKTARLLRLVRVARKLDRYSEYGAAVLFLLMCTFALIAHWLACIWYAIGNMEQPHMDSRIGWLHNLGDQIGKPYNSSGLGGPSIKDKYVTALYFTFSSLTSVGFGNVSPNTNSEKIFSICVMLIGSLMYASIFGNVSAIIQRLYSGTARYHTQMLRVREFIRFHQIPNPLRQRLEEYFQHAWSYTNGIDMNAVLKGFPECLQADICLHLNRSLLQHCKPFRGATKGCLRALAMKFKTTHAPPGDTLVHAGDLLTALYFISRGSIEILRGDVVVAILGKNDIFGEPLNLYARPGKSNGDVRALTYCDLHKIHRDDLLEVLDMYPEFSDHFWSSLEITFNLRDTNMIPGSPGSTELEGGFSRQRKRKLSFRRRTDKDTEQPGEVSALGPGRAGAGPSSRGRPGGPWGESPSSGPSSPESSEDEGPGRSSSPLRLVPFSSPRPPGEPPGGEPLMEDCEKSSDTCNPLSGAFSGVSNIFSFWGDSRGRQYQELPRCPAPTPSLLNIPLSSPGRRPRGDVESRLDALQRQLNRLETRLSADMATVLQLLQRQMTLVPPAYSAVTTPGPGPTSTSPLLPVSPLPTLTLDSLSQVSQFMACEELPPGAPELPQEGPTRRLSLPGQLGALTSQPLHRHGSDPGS

Structure (SMILES)	hERG current change (%, negative = inhibition) at 10uM [%]
C=C(C)C(=O)N1CC2(CC(c3cccc(NC(=O)/C(C)=C\C)c3)=NO2)C[C@H]1C(N)=O (some centres unmarked)	2.26
NC(=O)c1nn(-c2ccccc2)nc1NC(=O)CSc1nnnn1-c1ccc(Cl)cc1	-53.7
Br.N=c1n(CCN2CCOCC2)c2ccccc2n1CC(=O)c1cccc([N+](=O)[O-])c1	-42.2
O=C(CCN1C(=O)c2ccccc2C1=O)N1CCN(Cc2ccccc2)CC1	-22.8
CC(CNC(=O)Cn1ccc2cc(S(=O)(=O)N3CCCC3)ccc21)c1ccccc1 (centres unmarked)	-9.17
CCCOc1ccc(N2C(=O)CC(N(CCc3ccc(OC)c(OC)c3)C(=O)c3ccccc3)C2=O)cc1 (centres unmarked)	-74.9
CCCC(=O)NCCc1nc2cc([N+](=O)[O-])ccc2n1C	-16.4
O=C(Nc1ccc2c(c1)OCO2)C1CC(c2ccccc2Cl)=NO1 (centres unmarked)	-12.7
CO/N=C/c1cccn1-c1nccc(OC)c1C#N	19.1
Cc1occc1C(=O)N(C)CC1CCCN(CCc2ccccc2F)C1 (centres unmarked)	-51.1
CCN1CCN(c2nc(-c3ccncc3)nc3ccccc23)CC1	-77.8
O=C(C1CC1)N1CCC(c2nc(-c3ccc(S(=O)(=O)N4CCCC4)cc3)no2)CC1	-13
CCN1CCN(C(=O)c2ccc(OC)c(S(=O)(=O)Nc3ccc(C)cc3)c2)CC1	-18.4
O=C(NC1CCN(S(=O)(=O)c2cccc(F)c2)CC1)c1ccc(F)cc1	14.6
Cc1nc2ccccc2c(=O)n1/N=C/c1ccccc1Cl	12.8
CCOC(=O)C1Sc2[nH]c(=O)sc2C(c2ccc(Cl)cc2)C1C(=O)OCC (centres unmarked)	-1.1
COc1ccc(CNCCc2c(C)[nH]c3ccc(OC(F)(F)F)cc23)c(OC)c1.O=C(O)C(=O)O	-51
COc1ccc(C2c3ccc4ccccc4c3Oc3ncn(CCN(C)C)c(=N)c32)cc1 (centres unmarked)	-77.2
COc1ccc(CN(C)C(=S)Nc2ccc(OC(F)F)cc2)cc1	-58.9
CCc1ccc(NC(=S)N(Cc2cccnc2)Cc2ccco2)cc1	-17.2
CCOC(=O)C1CCN(CC(C)(C)NS(=O)(=O)c2ccc(Cl)cc2)CC1	-1.75
CC(=O)N(C)c1ccc(NC(=O)c2cnn(C)c2)cc1	3.39
CC(C)(C#N)Nn1cnnc1	17.1
COCCNC(=S)N1CCC(c2nc(-c3ccc(N(C)C)cc3)no2)CC1	-12.9

Structure (SMILES)	hERG current change (%, negative = inhibition) at 10uM [%]
N=c1c(C(=O)NC2CCCC2)cc2c(=O)n3ccccc3nc2n1CC1CCCO1 (centres unmarked)	-83.7
COc1ccccc1NC(=O)Nc1cnccn1	-1.51
CN(C)c1ccc(/C=N/NC(=O)CCCO)cc1	24.4
CCCCN(CC)CCNC(=O)c1cc2cc3ccc(Cl)cc3nc2o1	-72.5
CC(=O)Nc1ccc(NS(=O)(=O)c2ccc3c(c2)oc(=O)n3C)cc1	20.2
O=C(NCCCN1CCOCC1)c1ccc(CS(=O)(=O)c2c(Cl)cccc2Cl)o1	2.35
Cc1ccc(S(=O)(=O)N2CCOCC2)cc1NC(=O)c1cc(-c2ccccn2)nc2ccccc12	-46.7
Cn1c(SCC(=O)N/N=C/c2ccc(O)c(O)c2)nc2ccccc21	4.68
CC1CCCC(C)N1CC(O)COc1c(F)cc(Br)cc1F.Cl (centres unmarked)	-57.7
FC(F)(F)c1cc(Oc2ccc(Cl)cc2)ncc1-c1nnc(-c2ccc(Cl)cc2)o1	5.81
Cc1cc(NC(=O)c2ccc(Cl)cc2)ccc1NC(=O)c1ccccc1Cl	9.97
CCN(CC(=O)NCc1cccs1)C(=O)/C=C/c1ccc(C)cc1	-29.4
O=C(Nc1nccs1)c1ccc(S(=O)(=O)N2CCCCC2)cc1	3.29
CC(C)(C)n1nnnc1SCC(=O)Nc1nn(-c2ccccc2)nc1C(N)=O	9.33
CCCSc1nc(C)c2cc(C)cc(C)c2n1	10.9
CC(C)(C)OC(=O)N1CC(O)CC1C(=O)OCC(=O)c1ccccc1 (centres unmarked)	5.86
CC(=O)c1ccc(NC(=S)N2CCCC(CO)C2)cc1 (centres unmarked)	5.17
O=C(c1ccc(Cl)c(S(=O)(=O)N2CCCCC2)c1)N1CCN(c2ccccc2)CC1	-26.5
Cc1ccc(OCCCCN2CCC(C)CC2)cc1.O=C(O)C(=O)O	-23.4
CCOC(=O)c1ccc2c(c1)n(CC)c(C)[n+]2CC.[I-]	23.7
O=c1c(C=NCCCn2ccnc2)c(-c2ccccc2)[nH]n1-c1nc2ccccc2s1	-71.4
Cc1cc(=O)c2cc(C(=O)c3ccccc3)ccc2[nH]1	-4.4
COc1ccc(N(C(=O)c2snc(C(N)=O)c2N)C(C(=O)NC2CCCC2)c2ccc(OC)c(OC)c2)cc1 (centres unmarked)	10.9
